From PubChem BioAssay
A number with no mark means an inactive call. The rule behind the calls is not given here.

Each compound was assayed against Pantothenate synthetase (Mycobacterium tuberculosis (strain ATCC 25618 / H37Rv)) (UniProt P9WIL5) (assay: Recombinant Mtb pantothenate synthetase (PanC) inhibitors, coupled enzyme, confirmatory (AID 375;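 note: 0% = full reaction with vehicle and 100% = no enzyme background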)). Conditions: coupled enzyme assay; at 10 µM, hits give high values.
Chain of Pantothenate synthetase (Mycobacterium tuberculosis (strain ATCC 25618 / H37Rv)) (P9WIL5 whole entry, looked up): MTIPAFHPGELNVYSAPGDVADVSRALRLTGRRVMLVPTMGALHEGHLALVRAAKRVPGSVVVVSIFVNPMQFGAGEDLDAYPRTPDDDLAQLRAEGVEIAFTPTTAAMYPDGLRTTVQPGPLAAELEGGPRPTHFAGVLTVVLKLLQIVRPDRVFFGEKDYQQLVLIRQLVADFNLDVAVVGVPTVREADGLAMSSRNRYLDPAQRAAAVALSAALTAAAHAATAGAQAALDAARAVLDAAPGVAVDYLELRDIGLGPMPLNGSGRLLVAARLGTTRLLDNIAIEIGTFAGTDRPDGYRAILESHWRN
In the case of `CC(C(=O)N1CCCCC1)n1ncn2cccc2c1=O` (stereo not given), the inhibition is reported as 0%. `Cn1cc(Br)c(C(=O)NC2CCCCC2)n1` gave an inhibition of 4%. Compound `CS(=O)(=O)N(CC(=O)NC1CC1)c1cccc(F)c1` has an inhibition of 0%. In the case of `CCn1c(Cc2ccc(OC)cc2)nnc1SCC(=O)Nc1cccc(C(=O)OC)c1`, the inhibition is reported as 5%. Compound `COc1ccccc1NC(=O)NC(N)=O` has an inhibition of 0%. `CCC[C@@H]1C[C@@H](C(=O)N[C@H]([C@@H](C)O)[C@H]2O[C@H](SC)[C@H](O)[C@@H](O)C2O)N(C)C1` (stereo not given in full) was tested, and the inhibition was 0%. In the case of `CN(C=O)CP(=O)(O)CCN1CCCC1=O`, the inhibition is reported as 0%. For `COc1ccc(CC(NC(C)=O)C(=O)NC2CCN(C(=O)Nc3ccc(C#N)cc3)CC2)cc1OC` (stereo not given), the inhibition was 10%. `CCc1cccc2c(=O)c(C(=O)NCCN3CCOCC3)c[nH]c12` gave an inhibition of 10%. Work on `CCOc1cc(CN2CCN(C(=O)c3ccco3)CC2)ccc1OC` yielded an inhibition of 9%. `OCCN1CCN(CC(O)COc2ccc3ccccc3c2)CC1` (stereo not given) showed an inhibition of 0%. Work on `CCSc1nc(-c2ccc(OC)cc2)ccc1C#N` yielded an inhibition of 1%. With `O=C(c1ccc(Br)cc1)N1CCN(S(=O)(=O)c2ccccc2)CC1` the inhibition was 0%. Compound `CC(CN1CCN(C)CC1)OC(=O)c1ccc(Cl)cc1Cl` (stereo not given) has an inhibition of 0%. In the case of `O=C1CN(C(=O)CN2CCCC2)C(c2ccccc2)c2cc(Br)ccc2N1` (stereo not given), the inhibition is reported as 0%. `COc1ccc(Cl)cc1N1CC(c2nc3ccccc3[nH]2)CC1=O` (stereo not given) was tested, and the inhibition was 6%. Work on `CCOC(=O)c1[nH]c2ccccc2c1NC(=O)C(C)(C)C` yielded an inhibition of 0%. `Cc1csc2nc(CSc3ccc(Cl)cc3)cn12` was tested, and the inhibition was 0%. For `CCCC(=O)Nc1ccc(OCC(=O)OC)cc1`, the inhibition was 5%. For `COc1ccc(OC)c(NC(=O)C23CCC(C)(C(=O)C2)C3(C)C)c1` (stereo not given), the inhibition was 3%. In the case of `COc1ccc(-c2nnc(SCc3nnc(-c4ccc(Cl)cc4)o3)n2-c2ccccc2)cc1`, the inhibition is reported as 0%. `Nc1nc2n(n1)C(c1cccc(Cl)c1)CC(c1ccc(F)cc1)N2` (stereo not given) showed an inhibition of 0%. `COc1cc2c(cc1OC)C(c1cccnc1)CC(=O)N2` (stereo not given) gave an inhibition of 5%. In the case of `OC1C=CSc2nc3ccccc3n21` (stereo not given), the inhibition is reported as 0%. `Cc1nc(SC2C=CS(=O)(=O)C2)n[nH]1` (stereo not given) showed an inhibition of 5%. For `CCOC(=O)c1ccc(-n2c(C)nc3c(cnn3-c3ccccc3C)c2=O)cc1`, the inhibition was 0%. `COc1nc(OC)nc(N2CCC(C(=O)NCc3cccs3)CC2)n1` gave an inhibition of 0%. In the case of `CCN(CC)C(=O)COC(=O)c1ccc(O)cc1`, the inhibition is reported as 0%. In the case of `O=C(O)c1cccnc1Nc1cccc(C(F)(F)F)c1`, the inhibition is reported as 0%. Compound `CC(=O)c1cccc(NC(=O)NCc2ccccn2)c1` has an inhibition of 2%. In the case of `Cc1nc2cc(C(=O)O)ccc2n1-c1ccc(F)cc1F`, the inhibition is reported as 2%. With `O=C(CCC1COc2ccccc2O1)NCC1COc2ccccc2O1` (stereo not given) the inhibition was 0%. `Cc1cccc(Nc2nc3c(c(=O)n(C)c(=O)n3C)n2Cc2ccccc2)c1` was tested, and the inhibition was 5%. `N#CCCN1CCN(S(=O)(=O)c2ccc(S(=O)(=O)NC3CCCC3)cc2)CC1` gave an inhibition of 0%. With `O=C(c1cnc2sccn2c1=O)N1CCc2ccccc2C1` the inhibition was 0%. In the case of `CCOC(=O)c1ccc(NS(=O)(=O)c2ccc3c(c2)CCCN3C(C)=O)cc1`, the inhibition is reported as 0%. For `CCn1cc(C(=O)O)c(=O)c2cc(F)c(N3CCNCC3)cc21`, the inhibition was 0%. With `CN(CC(=O)N1CCCc2c1c(=O)oc1ccc(O)cc21)Cc1ccccc1` the inhibition was 0%. `CCCC1(CCC)NC(=O)NC1=O` showed an inhibition of 0%. `CCCn1c(O)c(CN2CCCC(C)C2)c(C)c(C#N)c1=O` (stereo not given) gave an inhibition of 10%.
